In the library only some 8.8% were active in any assay of this set; here they are far more common.
HTT ATP protect = Huntington cell model cytoprotection by ATP luminescence. PC12 HTT-Q103 induced, cytoprotection, ATP luminescence, 40 h. Potency, µM (series often up to 56.4 µM), for the others: cytoprotection (ATP increase), actives largely listed as activators. 230,000 compounds, 0.14% hits; note: % of control where 0% means no effect; nearly all actives have a fitted effect of over 45% in size
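Compounds were screened for protection of PC12 cells against cell death after tebufenozide induction (100 nM final) of mutant Huntingtin exon 1 (Q103) fused to GFP.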
ALDH1A1 block = inhibitors of human aldehyde dehydrogenase 1A1 | P00352 | Potency, µM (titrated, usually from 75.3 µM), inactives show at the highest dose activity, negative = inhibition, usual class: inhibitors | AID 1030 | Purified ALDH1A1, NADH fluorescence, propionaldehyde substrate | 220,000 compounds, 7.3% hits; active = well fitted inhibition curve with a large enough effect, not every such curve was filed as active; inconclusive = small, poorly fitted or top-dose-only effect, or another doubt; inactive = no such curve, though single readings can be large or run the other way;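 note: plate controls were no enzyme wells and a reference inhibitor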
Target sequence (P00352 whole entry, looked up): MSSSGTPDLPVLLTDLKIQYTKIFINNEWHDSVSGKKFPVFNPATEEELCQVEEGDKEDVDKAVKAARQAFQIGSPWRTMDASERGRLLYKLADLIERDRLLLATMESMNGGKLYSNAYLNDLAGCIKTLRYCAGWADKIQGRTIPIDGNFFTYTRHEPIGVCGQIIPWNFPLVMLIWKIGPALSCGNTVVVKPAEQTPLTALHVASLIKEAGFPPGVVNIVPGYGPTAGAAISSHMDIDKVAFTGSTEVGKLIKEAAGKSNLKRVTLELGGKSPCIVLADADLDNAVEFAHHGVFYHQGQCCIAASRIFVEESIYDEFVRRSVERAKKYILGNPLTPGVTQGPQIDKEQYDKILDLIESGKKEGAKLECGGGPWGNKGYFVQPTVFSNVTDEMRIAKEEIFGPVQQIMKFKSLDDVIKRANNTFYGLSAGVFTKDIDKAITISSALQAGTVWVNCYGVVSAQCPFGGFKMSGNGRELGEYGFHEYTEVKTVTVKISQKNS
HTT aggregate = inhibitors of mutant huntingtin aggregate formation in PC12 cells. PC12 HttQ103-GFP aggregates, Acumen cytometry, 40 h. Potency, µM (doses to about 46.1 µM), without a hit: at the highest dose activity change, negative = inhibition, usual class: inhibitors. 220,000 compounds, 1.1% hits. AID 1688; note: % is set by controls: 0 for no effect and ±100 for the full control effect; nearly all actives have a fitted effect of over 60% in size
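PC12/HTTQ103-GFP, ecdysone-inducible; teb 100 nM; cpd qHTS titration; GFP aggregates read on laser cytometer, Ex 488/Em 500-530 nm.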
HPGD block = blocks human HPGD enzyme activity; 150,000 compounds, 4.3% hits; purified HPGD, NADH fluorescence kinetic, PGE2 substrate; Potency, µM, for inactives: at the highest dose activity change, negative = inhibition, most hits filed as inhibitors; P15428; active = well fitted inhibition curve with a large enough effect, not every such curve was filed as active; inconclusive = small, poorly fitted or top-dose-only effect, or another doubt; inactive = no such curve, though single readings can be large or run the other way; note: % is set by controls: 0 for no effect and ±100 for the full control effect
Target sequence (P15428 whole entry, looked up): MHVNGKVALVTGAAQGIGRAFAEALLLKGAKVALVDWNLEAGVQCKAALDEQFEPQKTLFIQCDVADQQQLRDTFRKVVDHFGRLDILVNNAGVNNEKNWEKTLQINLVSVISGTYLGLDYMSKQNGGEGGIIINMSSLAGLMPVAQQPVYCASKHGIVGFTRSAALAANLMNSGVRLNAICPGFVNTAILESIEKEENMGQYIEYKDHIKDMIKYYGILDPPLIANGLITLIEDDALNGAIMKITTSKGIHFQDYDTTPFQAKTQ
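NADH formation kinetics: reaction with 30 uM PGE2 and 1 mM NAD+ (final), 20 nM enzyme, Tris-HCl pH 8 with Tween 20, after 15 min compound preincubation at room temperature. Fluorescence change, last versus first of five reads.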
LMNA splice mod = LMNA splicing modulation; HeLa LMNA splicing GFP/RFP minigene ratio, 48 h; 200,000 compounds, 0.01% hits; AID 1487; Potency, µM (titrated, usually from 46.1 µM), for inactives: at the top dose ratio change, negative = inhibition, most hits filed as inhibitors; active = well fitted inhibition curve with a large enough effect in the signal ratio, with a control signal flat, not every such curve was filed as active; inconclusive = small, poorly fitted or top-dose-only effect, or effect the other way, or a change in a side signal; the % refers to the signal ratio; note: % is set by controls: 0 for no effect and ±100 for the full control effect
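S3 HeLa cells stably expressing lamin A-EGFP splicing minigene plus DsRed2, 600 cells/well, 48 h compound exposure at 37C. Laser-scanning cytometry; analysed as GFP (500-530 nm)/RFP (575-640 nm) total intensity ratio; 0.5% DMSO vehicle.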
* hit, by the source's call; ? = inconclusive; / = not tested or not shown; [ ] = remark or other dose. Unless noted, calls come from the whole dose curve; as a rule, active = well fitted curve in the direction sought with a large enough effect; inconclusive = small, poorly fitted or top-dose-only effect, or another doubt; inactive = no such curve, though single readings can be large; an effect the other way counts as inactive or inconclusive. Potency is the fitted concentration of half-maximal effect.

SMILES | HTT ATP protect | ALDH1A1 block | HTT aggregate | HPGD block | LMNA splice mod
COc1ccc(Cl)cc1NC(=O)c1sc(-n2nc(C)c(Cc3ccccc3)c2C)nc1C | / | / | / | / | 1.5%[46 µM]
Cc1cc(C(F)(F)F)nc(SCC(=O)NC2CC3CCC2C3)n1 (stereo not given) | -1.9%[10 µM] | -3.7% | -7.1% | 20µM* | 9.0%
O=C(C1CCCN(Cc2cccnc2)C1)N1CCCCC1 (stereo not given) | -84.8% | 5.01µM* | ? | / | 15.9%
O=C1N=C(N2CCOCC2)S/C1=C/c1ccc(-c2ccccc2Cl)o1 | 28.5%[10 µM] | -10.3% | -3.6% | -18.5% | -8.3%
Cc1nnc2c(N3CCN(c4ccccc4F)CC3)nc3ccccc3n12 | / | / | / | / | -2.9%[46 µM]
CC(=O)c1cccc(Nc2ncnc3c2cnn3-c2cccc(Cl)c2)c1 | / | / | / | / | -6.1%[46 µM]
COC(=O)c1sc(NC(=O)c2cc(-c3ccccc3)nc3ccccc23)c(C#N)c1C | -44.3% | 14.1µM* | 2.24µM* | 3.55µM* | ?
CCC(C)(C)C1CCc2[nH]nc(C(=O)NN)c2C1 (stereo not given) | 3.1%[10 µM] | / | 1.7%[9.22 µM] | / | /
O=C(Nc1nc(-c2ccccn2)cs1)C1CC(=O)N(c2ccc3c(c2)OCCO3)C1 (stereo not given) | 6.4%[10 µM] | ? | ? | -9.3% | -3.4%
COc1ccc(-n2ncc3c(=O)n(Cc4c(F)cccc4Cl)cnc32)cc1 | 11.7%[10 µM] | 28.2µM* | 26.6%[9.22 µM] | / | /
S=C=Nc1ccc(N=C=S)cc1 | -1.0% | / | 1.5% | / | /
Cc1ccc(OCCN2CCN(c3ncnc4sc(C)c(C)c34)CC2)cc1 | -27.9% | -4.2% | 2.51µM* | -23.0% | ?
CCC(C)C1C(C#N)=C(N)OC2=C1C(=O)CC(C)(C)C2 (stereo not given) | -6.1% | 11.2µM* | -29.9% | -15.6% | -10.4%
Cc1cc(C2N=C(N)Nc3nc4ccccc4n32)c(C)n1-c1ccccc1Cl (stereo not given) | 10.8% | 1.12µM* | ? | -11.8% | 6.4%
COc1ccc(NC(=O)C2=C(C)Nc3ncnn3C2c2sccc2C)cc1 (stereo not given) | / | / | / | / | 22.7%[46 µM]
O=C(CN1CCN(c2ccc(O)cc2)CC1)Nc1cc([N+](=O)[O-])ccc1Cl | 1.5%[10 µM] | 11.2µM* | 4.5% | -8.4% | -22.8%
CC(=O)c1ccc(NC(=O)C(C)NCc2ccccc2Cl)cc1 (stereo not given) | -7.7% | -1.4% | 1.3% | / | /
O=C(Cc1ccc2c(c1)CCCC2)Nc1ccccc1Br | -9.2% | -10.7% | 10.5% | 25.1µM* | 17.7%
CC(C)NC(=O)CN1C(=O)CCn2nc(-c3cn(C)c4ccccc34)cc21 | / | / | / | / | -2.2%[46 µM]
CCN(CC)C(=O)COc1ccc(-c2nnc(Nc3ccc(OC)c(C(=O)NC)c3)c3ccccc23)cc1 | -16.7%[10 µM] | 25.1µM* | -6.9%[9.22 µM] | / | /
CCC1(CC)NC(=O)N(CC(=O)OCn2nnc3ccccc3c2=O)C1=O | -17.2%[10 µM] | 12.6µM* | 2.5% | -21.5% | 3.8%
Cc1cc(C)cc(N=Cc2ccc([N+](=O)[O-])s2)c1 | / | ? | -6.5% | -9.5% | ?
COc1cc(/C=N/n2c(C)n[nH]c2=S)ccc1OCc1ccc(F)cc1 | -12.8%[10 µM] | ? | 20.1% | 2.82µM* | 13.3%
CCOc1ccc(CCNC(=O)c2cnc3c(-c4ccc(F)cc4)c(C)nn3c2C)cc1 | / | / | / | / | 7.8%[46 µM]
Cc1[nH]nc2c1C(c1ccc(O)cc1)C1=C(CC(C)(C)CC1=O)N2 (stereo not given) | 5.0% | ? | -0.5% | / | /
SMILES | HTT ATP protect | ALDH1A1 block | HTT aggregate | HPGD block | LMNA splice mod
CC1(C)Cc2nc3oc4c(SCC(N)=O)ncnc4c3cc2CO1 | 18.1%[10 µM] | / | 40.3%[9.22 µM] | / | /
CCCC[C@H](CC)CN1CN(C[C@@H](CC)CCCC)CC(C)(N)C1 | -0.3%[40.3 µM] | 1.3%[20.9 µM] | -0.5%[20.6 µM] | 1.3% | -16.0%
CCCCC1(C)OC(=O)C(=Cc2ccc(N(CC)CC)cc2)C(=O)O1 (stereo not given) | -34.5% | 0.398µM* | 1.0% | 20µM* | 2.2%
Cc1nn(Cc2ccccc2)c(Cl)c1C(=O)OCC#N | 19.0%[10 µM] | ? | 4.9% | / | 5.3%[46 µM]
O=C(Nc1cccc(S(=O)(=O)NC2=NCCC2)c1)C1CC(=O)N(c2ccc3c(c2)OCCO3)C1 (stereo not given) | -1.7%[10 µM] | -5.3% | 21.4% | / | -21.7%[46 µM]
CN(C)S(=O)(=O)c1cccc(NC(=S)Nc2ccc(Cl)cc2Cl)c1 | 6.7% | 12.6µM* | -14.6% | ? | -9.7%
CC(=O)Nc1ccc2c(c1)nc1n2CCSC1 | 4.8% | 7.0% | 1.3%[9.22 µM] | -9.4% | 4.2%
Cc1ccccc1OCC(=O)O/N=C(\N)Cc1cccs1 | -23.3% | 7.08µM* | 6.0% | -15.2% | 6.8%[0.0737 µM]
O=C(Cc1ccccc1Cl)NC1(O)C(=O)c2ccccc2C1=O | -10.5%[10 µM] | 1.12µM* | -17.5%[9.22 µM] | / | 16.7%[46 µM]
CCOC(=O)c1ccc(N2N=C(C)/C(=C/C=C/c3ccco3)C2=O)cc1 | 7.3%[10 µM] | 0.224µM* | ? | -24.6% | 0.5%
Cn1ncc(Br)c1C(=O)NC1C2CC3CC(C2)CC1C3 (stereo not given) | / | -14.0% | -24.1% | -4.7% | ?
Cc1cc(C(=O)CN2C(=O)NC(CC(C)C)C2=O)c(C)n1-c1ccccc1F (stereo not given) | -23.3% | 6.31µM* | -6.1% | / | -2.0%[46 µM]
CCC(C)(C)n1nnnc1CN(Cc1ccc(Cl)cc1)Cc1ccco1 | 5.6%[10 µM] | 10µM* | -10.7% | -13.1% | 0.7%
Cc1ccc(N2C(=O)CC(Sc3ccccc3C(=O)O)C2=O)cc1 (stereo not given) | 2.8%[10 µM] | 0.708µM* | 4.0% | -6.3% | -4.9%
CC(Sc1nnc(Nc2ccccc2)s1)C(=O)NC1CCCc2ccccc21 (stereo not given) | -14.1%[1.9 µM] | 31.6µM* | 7.4% | -25.8% | ?
CCOc1cccc(/C(O)=C2/C(=O)C(=O)N(CCN3CCOCC3)C2c2ccncc2)c1 (stereo not given) | / | 22.4µM* | / | / | /
Oc1c(Cl)cc(Cl)cc1C1=NNC(c2ccc(Cl)cc2)C1 (stereo not given) | 1.3% | 6.31µM* | -4.4% | / | /
CC(=O)N1CCCc2cc(S(=O)(=O)N3CCCC(C(=O)NC(C)C)C3)ccc21 (stereo not given) | / | / | / | / | -9.9%[46 µM]
CC(C)Cc1nn2c(=O)cc(COC(=O)c3ccccc3NC(=O)c3ccccc3)nc2s1 | / | / | / | / | -1.4%[46 µM]
CSc1ccc(Cl)c(C(=O)NCc2ccco2)c1 | 1.8% | ? | -5.3% | 15.8µM* | 9.2%
Cc1ccc(C(C[N+](=O)[O-])n2nc(C)cc2C)cc1 (stereo not given) | 5.4% | ? | -5.7% | 15.8µM* | 6.1%
Cc1c(Cl)c(C(=O)NC2C3CC4CC(C3)CC2C4)nn1C (stereo not given) | -11.1%[10 µM] | ? | -10.2% | 20µM* | ?
Cc1cc2oc(=O)cc(CN3CCC(C)CC3)c2cc1Cl | -7.7% | 20µM* | 10.6% | -23.2% | -3.1%
COc1ccc(-c2nn(-c3ccccc3)cc2/C=C(\C#N)S(=O)(=O)c2ccccc2)cc1OC | 6.4%[10 µM] | 8.91µM* | -3.6% | -22.2% | -0.6%
